Reference: PubChem BioAssay (Tox21)
Records with an inconclusive call do not appear. Active and inactive are the calls of the source. Unless noted, calls follow the shape of the dose curve; as a rule, active = well fitted curve in the direction sought with a large enough effect in the repeat runs; inconclusive = weak or mixed curves; inactive = no such curve, though single readings can be large; an effect the other way counts as inactive or inconclusive.

How the values were obtained:
[1] = qHTS assay for small molecules that induce genotoxicity in human embryonic kidney cells expressing luciferase-tagged ATAD5 (AID 651632); also: nearly all actives have a fitted effect of over 15% in size; also: potency is read from the fitted curve at half-maximal effect
Procedure, shortened: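 Reporter cells (HEK293T) express luciferase-tagged ATAD5, a protein that accumulates after DNA damage. Treat 16 hr at 37C/5% CO2, add Amplite, wait 30 min at RT, and read luminescence.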

[2] = qHTS assay for small molecule agonists of the p53 signaling pathway - cell viability (AID 651633; calls by dose curve;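 also: p53RE-bla HCT reporter cells with a stable beta-lactamase p53 reporter; series mostly up to about 83 µM; nearly all actives have a fitted effect of over 30% in size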)
Procedure, shortened: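 p53RE-bla cells, seeded at 4,000 per well and rested 5 h at 37 C/5% CO2, received compounds in DMSO for 16 h at 37 C. CellTiter-Glo was then added, and luminescence was read after 30 min at room temperature to gauge cytotoxicity.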

[3] = qHTS assay for small molecules that induce genotoxicity in human embryonic kidney cells expressing luciferase-tagged ATAD5 - cell viability (AID 651634; calls by dose curve; also: nearly all actives have a fitted effect of over 25% in size; also: potency is read from the fitted curve at half-maximal effect)
Procedure, shortened: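 Seeding of 2,000 HEK293T ATAD5-luciferase cells per well preceded pin-tool compound transfer. Plates sat 15.5 hr at 37C under 5% CO2, then fluorescence was read after 30 min with CellTiter-Fluor.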

[4] = qHTS assay for small molecule disruptors of the mitochondrial membrane potential - cell viability (AID 720634; calls by dose curve;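 also: human HepG2 liver cancer cells; series mostly up to about 83 µM; nearly all actives have a fitted effect of over 20% in size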)
Procedure, shortened: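 Measuring cytotoxicity alongside mitochondrial potential, the screen quantified ATP by luminescence in HepG2 cells after 1 hr compound incubation and a 30 min room-temperature CellTiter-Glo step.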

[5] = qHTS assay to test for compound auto fluorescence at 590 nm (red) in HepG2 cells (AID 720674)
Procedure, shortened: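 Intrinsic compound fluorescence in the red window (Ex/Em 540/590 nm) is measured in attached HepG2 cells exposed for 1 hr, DMSO vehicle as baseline, benchmarked to Rose Bengal sodium.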

[6] = qHTS assay to test for compound auto fluorescence at 535 nm (green) in HepG2 cells (AID 720675)
[7] = qHTS assay to test for compound auto fluorescence at 460 nm (blue) in HEK293 cells (AID 720678)
Procedure, shortened: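 Blue read-out at excitation 405 nm and emission 460 nm follows overnight compound exposure of HEK293 cells at 37C in 5% CO2. Activity is given as auto fluorescence equivalency to triamterene.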

[8] = qHTS assay to test for compound auto fluorescence at 590 nm (red) in HEK293 cells (AID 720679)
Procedure, shortened: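 Red channel, Ex/Em 540/590nm; signal expressed as equivalency to Rose Bengal sodium. HEK293, 2,000 cells/well, 10% dialyzed FBS; 23 nL compound pinned after 4-5 hr attachment; overnight 37C/5% CO2 before reading.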

[9] = qHTS assay to test for compound auto fluorescence at 535 nm (green) in HEK293 cells (AID 720680)
[10] = qHTS assay to test for compound auto fluorescence at 460 nm (blue) in HEK293 cell free culture (AID 720681)
Procedure, shortened: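 Test compounds were pinned into cell-free culture medium (DMEM with 10% FBS) and fluorescence was read directly at Ex/Em 405/460 nm. Signals were expressed as fluorescence equivalents of triamterene, with DMSO vehicle as control.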

[11] = qHTS assay to test for compound auto fluorescence at 535 nm (green) in HEK293 cell free culture (AID 720682)
Procedure, shortened: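 Steps: dispense DMEM/10% FBS into empty wells; pin in compound or DMSO; measure fluorescence at 485/535 nm. Values are fluorescein equivalents.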

[12] = qHTS assay to test for compound auto fluorescence at 590 nm (red) in HEK293 cell free culture (AID 720683)
Procedure, shortened: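 Tox21 10K library compounds were pinned into cell-free DMEM with 10% FBS and fluorescence was read at excitation 540 nm. Activity is expressed as Rose Bengal sodium equivalency.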

[13] = qHTS assay to test for compound auto fluorescence at 590 nm (red) in HepG2 cell free culture (AID 720684)
Procedure, shortened: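 Measured in medium alone (MEM containing 10% FBS) following pintool addition of compound; emission at 590 nm with 540 nm excitation, referenced to Rose Bengal sodium.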

[14] = qHTS assay to test for compound auto fluorescence at 460 nm (blue) in HepG2 cell free culture (AID 720685)
Procedure, shortened: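 Compound (23 nL) or DMSO pinned into cell-free MEM with 10% FBS; blue fluorescence read at 405/460 nm excitation/emission, expressed as auto-fluorescence equivalency to triamterene.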

[15] = qHTS assay to test for compound auto fluorescence at 460 nm (blue) in HepG2 cells (AID 720687)
Procedure, shortened: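 Cells (2,000/well in MEM with 10% FBS) attached overnight at 37 C, then were exposed to compound or DMSO for 1 hr at 37 C, 5% CO2. Fluorescence read at Ex/Em 405/460 nm, expressed as triamterene-equivalent signal.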

[16] = target: Glucocorticoid receptor (Homo sapiens) (UniProt P04150); experiment: qHTS assay to identify small molecule agonists of the glucocorticoid receptor (GR) signaling pathway (AID 720691; active = well fitted activation curve with a large enough effect in the signal ratio in the repeat runs, not every such curve was filed as active; the % refers to the signal ratio)
Procedure, shortened: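 Reporter read-out: fluorescence intensity following 2 h room-temperature LiveBLAzer B/G FRET substrate loading. Prior step: GR-bla HeLa cells held 4 h, then treated 18 h at 37 C.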

[17] = target: Glucocorticoid receptor (Homo sapiens) (UniProt P04150); experiment: qHTS assay to identify small molecule antagonists of the glucocorticoid receptor (GR) signaling pathway (AID 720692; active = well fitted inhibition curve with a large enough effect in the signal ratio in the repeat runs, not every such curve was filed as active; the % refers to the signal ratio)
Procedure, shortened: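 Dexamethasone (5 nM final) stimulated a stably integrated GRE-beta-lactamase reporter in HeLa cells during 18 h co-incubation with compounds; signal was quantified as fluorescence intensity of B/G FRET substrate after 2 h.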

[18] = qHTS assay to test for compound auto fluorescence at 535 nm (green) in HepG2 cell free culture (AID 720686)
[19] = qHTS assay for small molecule disruptors of the mitochondrial membrane potential (AID 720635); also: potency is read from the fitted curve at half-maximal effect
Procedure, shortened: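 HepG2 cells (2,000/well) attached overnight at 37C, then took compound for 1 hr at 37C, 5% CO2. Mito-MPS dye was added for 30 min; fluorescence was read at 490/535 nm (monomers) and 540/590 nm (aggregates).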
% is scaled to controls: 0 for no effect and ±100 for the full control effect.

Sequence of Glucocorticoid receptor (Homo sapiens) (P04150 whole entry, looked up): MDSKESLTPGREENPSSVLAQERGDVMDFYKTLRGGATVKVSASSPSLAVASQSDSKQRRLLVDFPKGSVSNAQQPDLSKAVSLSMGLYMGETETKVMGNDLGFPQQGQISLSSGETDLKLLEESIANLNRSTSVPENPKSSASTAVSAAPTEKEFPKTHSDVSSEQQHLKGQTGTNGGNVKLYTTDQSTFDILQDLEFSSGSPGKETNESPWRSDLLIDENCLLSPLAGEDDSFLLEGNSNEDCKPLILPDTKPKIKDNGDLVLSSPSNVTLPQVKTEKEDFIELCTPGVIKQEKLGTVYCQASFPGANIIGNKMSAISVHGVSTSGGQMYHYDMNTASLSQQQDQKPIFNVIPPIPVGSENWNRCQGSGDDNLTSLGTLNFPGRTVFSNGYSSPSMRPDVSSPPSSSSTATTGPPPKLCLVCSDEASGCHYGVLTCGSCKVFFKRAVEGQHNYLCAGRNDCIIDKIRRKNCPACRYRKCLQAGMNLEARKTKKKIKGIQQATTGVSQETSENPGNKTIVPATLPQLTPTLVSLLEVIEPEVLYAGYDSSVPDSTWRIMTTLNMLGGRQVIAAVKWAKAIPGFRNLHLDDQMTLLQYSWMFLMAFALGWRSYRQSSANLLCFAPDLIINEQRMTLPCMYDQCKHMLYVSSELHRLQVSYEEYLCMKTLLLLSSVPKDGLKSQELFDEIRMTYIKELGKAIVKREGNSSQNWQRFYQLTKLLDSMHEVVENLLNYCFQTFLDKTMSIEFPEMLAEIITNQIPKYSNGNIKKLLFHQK

CC(=O)O[C@@H]1C(=O)O[C@@H]2[C@H]1OC(=O)[C@@H]2OC(C)=O
inactive: Potency [1] | Potency [2] | Potency [3] | Potency [4] | outcome [5] | outcome [6] | Potency [7] | outcome [8] | outcome [9] | Potency [10] | outcome [11] | outcome [12] | outcome [13] | Potency [14] | Potency [15] | Potency [16] | Potency [17]

O=S1(=O)c2cccc3cccc(c23)N1CCCN1CCN(c2ccc(F)cc2)CC1
inactive: Potency [1] | Potency [2] | Potency [3] | Potency [4] | outcome [5] | outcome [6] | Potency [7] | outcome [8] | outcome [9] | Potency [10] | outcome [12] | outcome [13] | Potency [14] | outcome [18] | Potency [15] | Potency [16] | Potency [17]

O=C(NS(=O)(=O)/C=C/c1cccs1)c1ccc(F)cc1Br
active: Potency [1] 1.37 µM | Potency [19] 61.1 µM
inactive: Potency [2] | Potency [4] | outcome [5] | outcome [6] | Potency [7] | outcome [8] | outcome [9] | Potency [10] | outcome [12] | outcome [13] | Potency [14] | Potency [15]

O=C(Cl)c1c(Cl)cccc1Cl
inactive: Potency [1] | Potency [2] | Potency [4] | outcome [5] | outcome [6] | Potency [7] | outcome [8] | outcome [9] | Potency [10] | outcome [11] | outcome [12] | outcome [13] | Potency [14] | outcome [18] | Potency [15] | Potency [16]

CN1CCC(OC(c2ccccc2)c2ccccc2)CC1
inactive: Potency [1] | Potency [2] | Potency [4] | fluorescence, relative to Rose Bengal [5] -0.513% [at 18.6 µM] | fluorescence, % of fluorescein control [6] -0.0945% [at 18.6 µM] | fluorescence, % of triamterene [7] -0.105% [at 18.6 µM] | fluorescence, % of fluorescent control [8] 0.0005% [at 18.6 µM] | fluorescence, % of fluorescein [9] -0.132% [at 18.6 µM] | activity change [11] -0.251% [at 18.6 µM] | fluorescence, % of fluorescent control [12] 0.167% [at 18.6 µM] | fluorescence, % of Rose Bengal [13] 0.0772% [at 18.6 µM] | fluorescence, % of fluorescent control [14] -0.163% [at 18.6 µM] | fluorescence, % of fluorescein control [18] -0.14% [at 18.6 µM] | fluorescence, % of fluorescent control [15] -0.0097% [at 18.6 µM] | Potency [17]

CCCCCC/C=C/C=O
inactive: Potency [1] | Potency [2] | Potency [3] | Potency [4] | outcome [5] | outcome [6] | Potency [7] | outcome [8] | outcome [9] | Potency [10] | outcome [11] | outcome [12] | outcome [13] | Potency [14] | Potency [15]

CCc1nn(C2CCCCC2)c2cc(C3(C#N)CCC(C(=O)O)CC3)ccc12 (stereo not given)
inactive: Potency [1] | Potency [2] | Potency [4] | outcome [5] | outcome [6] | Potency [7] | outcome [8] | outcome [9] | Potency [10] | outcome [11] | outcome [12] | Potency [14] | outcome [18] | Potency [15] | Potency [16]
active: Potency [3] 27.3 µM

CCCCCC(CO)CCC (stereo not given)
inactive: Potency [1] | Potency [2] | Potency [4] | Potency [19] | outcome [5] | outcome [6] | Potency [7] | outcome [8] | outcome [9] | Potency [10] | outcome [11] | outcome [12] | Potency [14] | outcome [18] | Potency [15]
